Screens deposited in PubChem BioAssay by National Center for Advancing Translational Sciences (NCATS).
KB-V1 MDR tox = KB-V1 MDR subline cytotoxicity; KB-V1 MDR cells viability, CellTiter-Glo, 72 h; Potency, µM (titrated, usually from 46.1 µM), usual class: cytotoxic; 400,000 compounds, 3.4% hits; AID 1347076; note: % is set by controls: 0 for no effect and ±100 for the full control effect; nearly all actives have a fitted effect of over 60% in size
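Cytotoxicity toward P-gp-expressing KB-V1 cells was determined as loss of CellTiter-Glo luminescence after 72 h at 37 degrees C. Compounds were tested in quantitative HTS format across a concentration range, with curves fitted to normalized data.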
KB-3-1 cytotox = KB-3-1 parental cell cytotoxicity | KB-3-1 viability, CellTiter-Glo ATP luminescence, 72 h | Potency, µM (highest dose often 46.1 µM), usual class: cytotoxic | AID 1347075 | 400,000 compounds, 1.4% hits; note: % is set by controls: 0 for no effect and ±100 for the full control effect; nearly all actives have a fitted effect of over 60% in size
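Using CellTiter-Glo luminescence, growth of non-resistant KB-3-1 adenocarcinoma cells is assessed 72 h after pin-tool compound addition at 37 °C. Normalized responses across the concentration series yield fitted curves.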
HT1080 IDH1KD tx = HT-1080 IDH1 knockdown cell toxicity (counter line); HT-1080 IDH1 knockdown viability, ATP luminescence, 48 h; Potency, µM (doses to about 46.1 µM), for the others: at the top dose activity, negative = toxicity, usual class: cytotoxic; 360,000 compounds, 2% hits; AID 686971;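 note: 0% = DMSO wells and -100% = cell-free medium wells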
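Cytotoxicity counter-line: IDH1KD HT-1080, 48 h, CellTiter-Glo. Curves classed by r2, magnitude and activity.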
HepG2 tox-1 = counter-screen for TGF-b inhibitors: cytotoxicity in HepG2 cells. 410,000 compounds, 0.76% hits. Potency, µM (doses to about 46.1 µM), for the others: top-dose activity change, negative = cytotoxicity, hits mostly cytotoxic. HepG2 CAGA-GFP viability, ATP luminescence, 18 h
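CellTiter-Glo luminescence gave cytotoxicity after 18 hours at 37 degrees C. The cells were HepG2 CAGA-GFP in 1% FBS DMEM, stimulated with 500 pg/mL TGF-beta after compound addition. %Activity was normalised to no-cell wells (complete cell-killing) and DMSO (no toxicity), and curves were fitted and classified.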
TGFb SMAD3 inh = inhibitors of TGF-b signaling; HepG2 CAGA-GFP TGF-b/SMAD3 reporter, GFP fluorescence, 18 h; TGF-beta stimulated, 500 pg/mL final; Potency, µM (highest dose often 46.1 µM), for the others: top-dose activity, negative = inhibition, most hits filed as inhibitors; 410,000 compounds, 1.2% hits; AID 588855; note: % is set by controls: 0 for no effect and ±100 for the full control effect; nearly all actives have a fitted effect of over 65% in size
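Cell-based qHTS in HEPG2 carrying a CAGA-GFP Smad reporter; compounds added before 500 pg/mL final TGF-beta, 18 h incubation at 37 degrees C, GFP fluorescence quantified per cell by imaging cytometry.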
HT1080-NT tox = kills 2HG-producing HT-1080-NT fibrosarcoma cells; HT-1080-NT fibrosarcoma viability, CellTiter-Glo ATP luminescence, 48 h; Potency, µM (doses to about 46.1 µM), for inactives: at the top dose activity, negative = less viability, hits mostly cytotoxic; 360,000 compounds, 1.6% hits;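 note: NT is the 2HG producing partner of a matched IDH1 knockdown line; 0% = DMSO-treated cells and -100% = media-only wells without cells; nearly all actives have a fitted effect of over 55% in size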
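Read-out is CellTiter-Glo luminescence after 10 minutes at room temperature, following 48 hours' compound treatment of HT-1080-NT cells (750 cells/well, RPMI, 5% FBS, 37 degrees C).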
TGFb CAGA inh = confirmation of TGF-b signaling inhibitors in HepG2 reporter cells. shares compounds with TGFb SMAD3 inh. HepG2 CAGA-GFP TGF-b reporter, GFP fluorescence, 18 h; cells stimulated with TGF-beta, 500 pg/mL. Potency, µM (series often up to 46.1 µM), inactives show at the top dose activity, negative = inhibition, hits mostly inhibitors. 1,600 compounds, 63% hits. AID 720534; note: % is set by controls: 0 for no effect and ±100 for the full control effect; nearly all actives have a fitted effect of over 65% in size
HepG2 tox-2 = counter-screen for TGF-b inhibitors: cytotoxicity in HepG2 cells; shares compounds with TGFb SMAD3 inh; HepG2 CAGA-GFP viability, ATP luminescence, 18 h; cells stimulated with TGF-beta, 500 pg/mL; Potency, µM (doses to about 46.1 µM), without a hit: at the highest dose activity, negative = cytotoxicity, most hits filed as inhibitors; 1,600 compounds, 27% hits; AID 720535; note: % is set by controls: 0 for no effect and ±100 for the full control effect; nearly all actives have a fitted effect of over 70% in size
CCL64 TGFb inh = blocks TGF-b signaling in CCL64 reporter cells; 1,600 compounds, 41% hits; shares compounds with TGFb SMAD3 inh; CCL64 CAGA-GFP reporter, TGF-b stimulated, GFP fluorescence, 18 h; Potency, µM (doses to about 46.1 µM), for the others: at the highest dose activity, negative = inhibition, hits mostly inhibitors; note: nearly all actives have a fitted effect of over 65% in size
TGFb COP inh = validation of TGF-b inhibitors in HepG2 COP promoter reporter. AID 720537. HepG2 COP-GFP TGF-b reporter, GFP fluorescence, 18 h; cells stimulated by added recombinant TGF-beta. shares compounds with TGFb SMAD3 inh. Potency, µM (titrated, usually from 46.1 µM), inactives show at the highest dose activity, negative = inhibition, actives largely listed as inhibitors. 1,600 compounds, 3% hits; note: nearly all actives have a fitted effect of over 70% in size
* marks the source's active call; other numbers are inactive results. Most compounds without a hit are left out; they make up all but 6.6% or so of the library. Calls come from the whole dose curve; as a rule, active = well fitted curve in the direction sought with a large enough effect; inconclusive = small, poorly fitted or top-dose-only effect, or another doubt; inactive = no such curve, though single readings can be large; an effect the other way counts as inactive or inconclusive. Potency is the fitted concentration of half-maximal effect.

For Cc1cc(/C=N/NC(N)=S)c(C)n1-c1ccc(Cl)c(Cl)c1 the results were KB-V1 MDR tox inactive, KB-3-1 cytotox inactive, HT1080 IDH1KD tx inconclusive, HepG2 tox-1 -67%, TGFb SMAD3 inh inconclusive and HT1080-NT tox -4%.
Screening O=[N+]([O-])c1ccc(S(=O)(=O)c2ccccc2)nc1 returned KB-V1 MDR tox inactive, KB-3-1 cytotox inactive, HT1080 IDH1KD tx 5.8µM*, HepG2 tox-1 14µM*, TGFb SMAD3 inh 2.5µM*, HT1080-NT tox 5.8µM*, TGFb CAGA inh 4.1µM*, HepG2 tox-2 5.8µM*, CCL64 TGFb inh 3.3µM* and TGFb COP inh 8.2µM*.
Screening CC(C)Oc1ccc(CNC(=O)c2ccc(CS(=O)Cc3ccccc3Cl)o2)cc1 (stereo not drawn) returned HepG2 tox-1 -8% and TGFb SMAD3 inh inconclusive.
Screening CC(C)=CCNc1ncnc2c1c(C#N)cn2C1OC(CO)C(O)C1O (stereo not drawn) returned KB-V1 MDR tox inconclusive, KB-3-1 cytotox inconclusive, HT1080 IDH1KD tx -16%, HepG2 tox-1 -26%, TGFb SMAD3 inh 4µM*, HT1080-NT tox -5%, TGFb CAGA inh 0.73µM*, HepG2 tox-2 inconclusive, CCL64 TGFb inh 13% and TGFb COP inh 22%.
COc1ccccc1S(=O)(=O)N1CCN(c2nc(-c3cccs3)nc3ccccc23)CC1 was read as HT1080 IDH1KD tx 0% and HT1080-NT tox 7%.
COc1ccc(N(C(=O)CCl)C(C(=O)NCCc2ccccc2)c2cccs2)cc1Cl (stereo not drawn) was read as KB-V1 MDR tox 13µM*, KB-3-1 cytotox 8.2µM*, HT1080 IDH1KD tx 5.8µM*, HepG2 tox-1 -102%, TGFb SMAD3 inh 7.9µM*, HT1080-NT tox 18µM*, TGFb CAGA inh 4.6µM*, HepG2 tox-2 5.2µM*, CCL64 TGFb inh 2.1µM* and TGFb COP inh 21µM*.
Screening O=C(c1cc(-c2cccc(Cl)c2)on1)N1CCCCC1 returned KB-V1 MDR tox inactive, KB-3-1 cytotox inactive, HepG2 tox-1 -7% and TGFb SMAD3 inh -5%.
For Cc1cc(C)c(NC(=O)Cn2c(=O)n(CCc3ccccc3)c(=O)c3ccccc32)c(C)c1 the results were KB-V1 MDR tox inactive, KB-3-1 cytotox inactive, HepG2 tox-1 1% and TGFb SMAD3 inh -1%.
`CCOC1=CC2=C(C(=O)C(Cl)=CC2=O)[C@@H]2CN(S(=O)(=O)c3ccc(C)cc3)[C@@H](c3ccccc3)[C@H]12` gave KB-V1 MDR tox inactive, KB-3-1 cytotox inactive, HT1080 IDH1KD tx inconclusive, HepG2 tox-1 -28%, TGFb SMAD3 inh 11µM*, HT1080-NT tox inconclusive, TGFb CAGA inh 4.1µM*, HepG2 tox-2 inconclusive, CCL64 TGFb inh 5.2µM* and TGFb COP inh 17%.
`COc1cc(C(=O)O)ccc1OCc1c(C)noc1C` gave KB-V1 MDR tox inactive, KB-3-1 cytotox inactive, HT1080 IDH1KD tx 16%, HepG2 tox-1 -2%, TGFb SMAD3 inh 7% and HT1080-NT tox 11%.
For CN(CCCS(=O)(=O)[O-])c1ccc(/C=C/c2ccc3ccccc3[n+]2C)cc1 the results were KB-V1 MDR tox inactive, KB-3-1 cytotox inconclusive, HT1080 IDH1KD tx -3%, HepG2 tox-1 2%, TGFb SMAD3 inh -11% and HT1080-NT tox 1%.
`NC(=O)[C@H]1CC2(CC(c3cccc(NC(=O)COc4ccc(Cl)cc4)c3)=NO2)CN1C(=O)c1ccc(Cl)cc1` (stereo partly drawn) gave KB-V1 MDR tox inactive, KB-3-1 cytotox inactive, HT1080 IDH1KD tx inconclusive, HepG2 tox-1 -4%, TGFb SMAD3 inh 18µM*, HT1080-NT tox inconclusive, TGFb CAGA inh 18µM*, HepG2 tox-2 -29%, CCL64 TGFb inh 18µM* and TGFb COP inh 22%.
`c1ccc(Nc2nc(-c3ccccc3)nc3ccccc23)cc1` gave KB-V1 MDR tox inactive, KB-3-1 cytotox inactive, HT1080 IDH1KD tx 0%, HepG2 tox-1 -41%, TGFb SMAD3 inh -29%, HT1080-NT tox 2%, TGFb CAGA inh inconclusive, HepG2 tox-2 inconclusive, CCL64 TGFb inh inconclusive and TGFb COP inh 33%.
For CCOC(=O)N1CCN(Cc2ccc(O)c3ncccc23)CC1 the results were KB-V1 MDR tox inactive, KB-3-1 cytotox inconclusive, HT1080 IDH1KD tx 6.5µM*, HepG2 tox-1 -48%, TGFb SMAD3 inh 7.1µM*, HT1080-NT tox 21µM*, TGFb CAGA inh inconclusive, HepG2 tox-2 inconclusive, CCL64 TGFb inh 5.8µM* and TGFb COP inh 0%.
NC(=S)N=Nc1c(O)n(CCCl)c2ccc(Br)cc12 was read as KB-V1 MDR tox inconclusive, KB-3-1 cytotox inconclusive, HT1080 IDH1KD tx -9%, HepG2 tox-1 -18%, TGFb SMAD3 inh inconclusive, HT1080-NT tox -2%, TGFb CAGA inh -12%, HepG2 tox-2 inconclusive, CCL64 TGFb inh inconclusive and TGFb COP inh 2%.
CC(=O)Nc1ccc(S(=O)(=O)NCCc2csc3nc(-c4ccc(Cl)cc4)nn23)cc1 was read as HepG2 tox-1 -22% and TGFb SMAD3 inh 0%.
`O=C(NCc1ccncc1)c1ccc2nc(Cc3ccccc3F)oc2c1` gave KB-V1 MDR tox inactive, KB-3-1 cytotox inactive, HT1080 IDH1KD tx -22%, HepG2 tox-1 2%, TGFb SMAD3 inh inconclusive, HT1080-NT tox -16%, TGFb CAGA inh inconclusive, HepG2 tox-2 -14%, CCL64 TGFb inh 16% and TGFb COP inh -18%.
Screening CC(=O)c1cccc(NC(=O)CCc2c(C)nc3c(-c4ccc(F)cc4)c(C)nn3c2C)c1 returned KB-V1 MDR tox inactive, KB-3-1 cytotox inactive, HepG2 tox-1 -3% and TGFb SMAD3 inh -2%.
